A short description of experiment [1]: small molecules captured by biotinylated probe aFSTL3 – biochemical, small-molecule microarray, fluorescence 635/667, stem cell growth factor project, primary screen (AID 1064).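 Also: measures binding of the biotinylated anti-FSTL3 antibody to printed compounds.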 Conditions: higher = more signal.
The nature of experiment [2]: binders from COS7 lysate, DM2A8 probe, primary screen, torsin A project, cell lysate, small-molecule microarray, fluorescence 635/667 (AID 1065). Conditions: higher = more signal, COS7 lysate expressing mutant human TOR1A.
Experiment [3] can be described thus: small molecules captured by biotinylated probe aFGF2 – biochemical, small-molecule microarray, fluorescence 635/667, stem cell growth factor project, primary screen (AID 1067).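 Also: measures binding of biotinylated aFGF2 protein to printed compounds on slides; z-score merges feature fluorescence and signal-to-noise across triplicate slides.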 Conditions: higher = more signal.
A short description of experiment [4]: small molecules captured by biotinylated probe aFGF10 – biochemical, small-molecule microarray, fluorescence 635/667, stem cell growth factor project, primary screen (AID 1071).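 Also: score merges 667 nm spot intensity and signal to noise from triplicate slides.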 The conditions noted are these: higher = more signal.
The target in experiment [5] is Neurogenic locus notch homolog protein 2 (Homo sapiens) (UniProt Q04721). Kind of experiment: small molecules binding Notch2 protein – biochemical, small-molecule microarray, 635 nm fluorescence, stem cell growth factors, primary screen (AID 1073). Conditions: higher = more signal.
Experiment [6] has as its target Pro-neuregulin-1, membrane-bound isoform (Homo sapiens) (UniProt Q02297). Description: small molecules binding neuregulin-1 protein – biochemical, small-molecule microarray, fluorescence 635/667, psychiatric disease protein project, primary screen (AID 1075).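 Also: score combines 667 nm spot fluorescence with signal to noise.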 The conditions noted are these: NRG1 binding, 635 nm fluorescence, higher = more signal.
Experiment [7] deals with Neuregulin-1 EGF-like domain. Kind of experiment: small molecules binding NRG1 EGF domain – biochemical, small-molecule microarray, 635 nm fluorescence, primary screen (AID 1081).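 Also: binding of the protein to compounds printed on small-molecule microarray slides.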 Conditions: higher = more signal.
A short description of experiment [8]: FRG1 expression reporter modulators in myotubes – cell-based, C2C12 myotubes, firefly/Renilla luciferase, luminescence, FRG1 inhibition for FSHD, primary screen (AID 1084). The conditions noted are these: FRG1 promoter luciferase, higher = more signal, called active from +8 up or from −8 down.
Experiment [9] is described as follows: small molecules captured by biotinylated probe aFST – biochemical, small-molecule microarray, fluorescence 635/667, stem cell growth factor project, primary screen (AID 1086).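 Also: score merges 667 nm fluorescence with signal-to-noise of each printed compound spot.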 Conditions: higher = more signal.
Experiment [10] can be described thus: binders of probe aHhip on microarray, primary screen, stem cell growth factor project, biochemical, small-molecule microarray, fluorescence 635/667 (AID 1087).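 Also: score merges spot fluorescence at 667nm with spot signal to noise ratio.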 The conditions noted are these: higher = more signal.

Calls of active or inactive are those of the source.

This is an account of results in PubChem BioAssay.

Chain of Pro-neuregulin-1, membrane-bound isoform (Homo sapiens) (Q02297 whole entry, looked up, the tested form may be a part, canonical isoform): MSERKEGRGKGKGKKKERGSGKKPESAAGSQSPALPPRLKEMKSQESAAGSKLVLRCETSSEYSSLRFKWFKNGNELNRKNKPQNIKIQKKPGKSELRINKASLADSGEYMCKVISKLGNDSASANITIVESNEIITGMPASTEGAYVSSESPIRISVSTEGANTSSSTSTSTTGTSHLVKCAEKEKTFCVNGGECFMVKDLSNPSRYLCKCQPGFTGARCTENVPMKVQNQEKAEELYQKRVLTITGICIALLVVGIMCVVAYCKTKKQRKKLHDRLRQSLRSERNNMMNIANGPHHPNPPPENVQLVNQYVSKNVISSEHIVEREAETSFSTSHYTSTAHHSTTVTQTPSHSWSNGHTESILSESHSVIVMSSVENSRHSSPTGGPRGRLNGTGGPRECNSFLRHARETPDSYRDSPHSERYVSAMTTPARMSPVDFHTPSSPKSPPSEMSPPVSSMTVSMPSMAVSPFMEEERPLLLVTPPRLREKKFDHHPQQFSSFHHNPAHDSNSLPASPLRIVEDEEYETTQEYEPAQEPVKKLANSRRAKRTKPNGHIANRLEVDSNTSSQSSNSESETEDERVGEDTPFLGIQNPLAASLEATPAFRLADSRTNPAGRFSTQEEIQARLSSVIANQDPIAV
Chain of Neurogenic locus notch homolog protein 2 (Homo sapiens) (Q04721 whole entry, looked up, canonical isoform): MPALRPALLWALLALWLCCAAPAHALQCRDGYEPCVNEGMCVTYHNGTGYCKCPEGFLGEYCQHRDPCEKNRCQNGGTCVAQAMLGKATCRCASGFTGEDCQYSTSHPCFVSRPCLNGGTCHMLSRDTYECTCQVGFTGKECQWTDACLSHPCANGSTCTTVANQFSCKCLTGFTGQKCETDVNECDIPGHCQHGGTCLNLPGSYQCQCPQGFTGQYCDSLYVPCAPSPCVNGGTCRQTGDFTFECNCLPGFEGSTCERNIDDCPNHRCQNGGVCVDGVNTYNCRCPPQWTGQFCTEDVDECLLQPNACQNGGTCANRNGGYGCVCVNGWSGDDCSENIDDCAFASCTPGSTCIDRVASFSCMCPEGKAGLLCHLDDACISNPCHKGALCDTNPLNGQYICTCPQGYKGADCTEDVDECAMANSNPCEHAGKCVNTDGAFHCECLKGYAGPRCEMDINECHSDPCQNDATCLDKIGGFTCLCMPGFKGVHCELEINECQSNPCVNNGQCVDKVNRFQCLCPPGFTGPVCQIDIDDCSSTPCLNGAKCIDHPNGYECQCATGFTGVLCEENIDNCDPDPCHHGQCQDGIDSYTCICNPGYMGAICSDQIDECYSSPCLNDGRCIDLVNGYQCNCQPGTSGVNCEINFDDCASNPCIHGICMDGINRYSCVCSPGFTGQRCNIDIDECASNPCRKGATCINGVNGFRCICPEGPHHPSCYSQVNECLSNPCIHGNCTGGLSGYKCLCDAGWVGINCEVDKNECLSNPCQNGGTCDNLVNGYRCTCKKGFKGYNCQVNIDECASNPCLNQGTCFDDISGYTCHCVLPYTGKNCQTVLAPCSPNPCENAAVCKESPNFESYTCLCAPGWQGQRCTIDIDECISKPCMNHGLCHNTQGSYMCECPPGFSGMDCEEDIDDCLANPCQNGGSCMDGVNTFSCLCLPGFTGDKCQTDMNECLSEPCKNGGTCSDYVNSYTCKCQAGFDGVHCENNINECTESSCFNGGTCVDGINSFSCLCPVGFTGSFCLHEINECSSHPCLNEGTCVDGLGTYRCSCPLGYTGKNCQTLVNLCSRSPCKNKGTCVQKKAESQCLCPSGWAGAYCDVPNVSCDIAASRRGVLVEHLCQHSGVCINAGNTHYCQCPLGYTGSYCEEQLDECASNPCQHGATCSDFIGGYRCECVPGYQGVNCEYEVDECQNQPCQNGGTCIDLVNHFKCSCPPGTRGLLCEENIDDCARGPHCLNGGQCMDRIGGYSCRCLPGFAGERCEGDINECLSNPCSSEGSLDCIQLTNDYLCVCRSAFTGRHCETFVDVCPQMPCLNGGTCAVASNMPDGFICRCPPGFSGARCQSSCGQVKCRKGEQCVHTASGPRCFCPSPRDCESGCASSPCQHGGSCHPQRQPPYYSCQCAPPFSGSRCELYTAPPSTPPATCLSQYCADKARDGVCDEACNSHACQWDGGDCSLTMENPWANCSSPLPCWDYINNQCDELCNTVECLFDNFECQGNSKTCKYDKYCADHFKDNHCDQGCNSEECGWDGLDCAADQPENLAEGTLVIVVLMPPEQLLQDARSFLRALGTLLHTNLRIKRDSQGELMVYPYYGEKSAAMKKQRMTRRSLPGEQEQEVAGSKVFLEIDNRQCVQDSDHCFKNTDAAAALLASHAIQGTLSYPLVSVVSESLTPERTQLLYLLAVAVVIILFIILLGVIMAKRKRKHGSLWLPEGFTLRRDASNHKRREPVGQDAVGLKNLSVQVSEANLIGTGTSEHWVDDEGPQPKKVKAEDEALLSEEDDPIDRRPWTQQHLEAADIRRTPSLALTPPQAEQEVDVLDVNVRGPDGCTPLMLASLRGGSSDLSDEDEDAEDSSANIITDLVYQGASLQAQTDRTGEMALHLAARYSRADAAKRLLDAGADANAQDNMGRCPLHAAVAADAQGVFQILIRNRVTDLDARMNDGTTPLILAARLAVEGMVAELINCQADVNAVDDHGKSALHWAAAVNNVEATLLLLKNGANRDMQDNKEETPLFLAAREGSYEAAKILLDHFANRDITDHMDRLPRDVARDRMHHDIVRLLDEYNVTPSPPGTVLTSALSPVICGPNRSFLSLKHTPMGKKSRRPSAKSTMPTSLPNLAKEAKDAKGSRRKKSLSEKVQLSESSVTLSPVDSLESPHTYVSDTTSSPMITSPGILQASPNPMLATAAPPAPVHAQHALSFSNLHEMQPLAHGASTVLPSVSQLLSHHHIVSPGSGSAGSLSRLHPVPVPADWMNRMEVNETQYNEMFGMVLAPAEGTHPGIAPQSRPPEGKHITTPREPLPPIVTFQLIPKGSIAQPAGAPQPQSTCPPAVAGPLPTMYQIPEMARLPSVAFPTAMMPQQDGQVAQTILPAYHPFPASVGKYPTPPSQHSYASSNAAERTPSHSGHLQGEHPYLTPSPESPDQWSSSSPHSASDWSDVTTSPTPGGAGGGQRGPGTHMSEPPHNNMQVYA

As for `CN(C)CCCNC(=O)[C@@H]1c2ccccc2C(=O)N(Cc2cc(F)cc(C(F)(F)F)c2)[C@H]1c1ccc(CO)cc1`, the composite z-score in experiment [1] is 1.11; in experiment [2], 1.01; in experiment [3] it was -0.0692; in [4], -0.436; in experiment [5], 0.102; in experiment [6], 1.33. Also, the values for the composite z-score in experiment [7], in experiment [9] and in experiment [10] were 1.36, -0.186 and 0.316, respectively. Further, the z-score in experiment [8] was -1.19 (inactive).
With `CCCCc1nc2c(c3c1C[C@H](C)OC3)CN(CCC(C)C)CC2`, the composite z-score in experiment [1] is -0.578; in experiment [2], 0.252; in experiment [3], -0.0687; in experiment [4], 0.509; in experiment [5] it was 1.16; in experiment [6], 0.788. For the same compound, the composite z-score in experiment [7] was 1.17; in experiment [9] it was 0.295; in experiment [10], -0.199. Moreover, in [8], the z-score was 0.607 (inactive).
For `O=C(CS)NCCCCCNC(=O)[C@H]1C[C@H]2C(=O)N3CCC[C@H]3C(=O)N2[C@H]1c1cccc(OCCO)c1`, the composite z-score in experiment [1] is 0.32; in experiment [2], 1.52; in experiment [3] it was -0.0718; in [4], 0.564; in experiment [5], -0.0686; in experiment [6] it was 0.665. Besides, the composite z-score in experiment [7] came to 1.35; in [9], 0.442; in [10] it was 0.0274. Besides, in [8], the z-score is 0.556 (inactive).
Take `O=C1[C@H]2[C@H]3[C@H](O)[C@H](O)CC(=NO[C@@H]4O[C@H](CO)[C@@H](O)[C@H](O)[C@H]4O)[C@@H]3CC[C@H]2C(=O)N1Cc1ccc2c(c1)OCO2`: the composite z-score in experiment [1] is -0.401; in experiment [2], -0.271; in experiment [3], -0.166; in [4], 0.112; in experiment [5], 0.737; in experiment [6] it was 0.542. For the same compound, the composite z-score in experiment [7] was 0.974; in experiment [9] it was 0.181; in experiment [10], -0.201. Moreover, the z-score in [8] was 0.118 (inactive).
On to `COCCCNC(=O)[C@]1(Cc2ccccc2)N=C(c2ccc(OCCCO)cc2)O[C@@H]1c1ccccc1`, for which the composite z-score in experiment [1] was 0.206; in experiment [2], -0.0225; in [3] it was -0.01; in experiment [4] it was 0.791; in experiment [5], 0.967; in experiment [6] it was 1.54. Further, the composite z-score is 1.04 in [7], 0.584 in experiment [9] and -0.0645 in experiment [10]. Besides, the z-score in [8] was -1.33 (inactive).
Take `Cc1ccc(F)cc1S(=O)(=O)N[C@@H]1CCN(Cc2ccc(CC(C)C)cc2)C1`: the composite z-score in experiment [1] was -0.433; in experiment [2], 0.172; in experiment [3], -0.214; in experiment [4], -0.613; in experiment [5], -0.613; in experiment [6] it was -0.0721. The composite z-score in experiment [7] was -0.197; in experiment [9], -0.493; in experiment [10], -0.249. Further, the z-score in experiment [8] is -1.06 (inactive).
As for `CCOC(=O)NN=C1C[C@@H](O)[C@@H](O)[C@@H]2[C@@H]3C(=O)N(C[C@@H]4CCCO4)C(=O)[C@@H]3CC[C@@H]12`, the composite z-score is -0.216 in experiment [1]; 0.0306 in [2]; -0.0786 in experiment [3]; 0.454 in experiment [4]; 0.453 in [5]; 0.121 in experiment [6]. Moreover, the composite z-score in [7] was 0.69; in experiment [9] it was 0.0701; in [10], -0.0994. Also, the z-score in experiment [8] is 0.52 (inactive).
Turning to `COC(=O)[C@@]1(Cc2ccccc2)[C@H]2c3cc(C(=O)N4CCCC4)n(Cc4ccccn4)c3C[C@H]2CN1C(=O)c1ccccc1`, the composite z-score was 0.731 in experiment [1]; 0.415 in [2]; 0.589 in experiment [3]; 1.14 in experiment [4]; 1.52 in [5]; 2.18 in experiment [6]. For the same compound, the composite z-score amounted to 1.35 in experiment [7], 1.65 in experiment [9] and 0.257 in [10]. The z-score in [8] is 2.5 (inactive).
Take `CC(=O)OC[C@H]1O[C@H](CCON=C(C)CCN2CCc3nc(-c4ccccc4)c(-c4ccccc4)cc3C2)C=C[C@@H]1OC(C)=O`: the composite z-score in experiment [1] is -0.195; in experiment [2], 0.472; in experiment [3], -0.119; in [4] it was 0.173; in [5] it was 0.0174; in experiment [6], 0.266. For the same compound, the composite z-score is 0.454 in [7], -0.105 in [9] and 0.0749 in experiment [10]. In [8], the z-score was 1.23 (inactive).
Regarding `CC(C)CON=C1C[C@@H](O)[C@@H](O)[C@@H]2[C@@H]3C(=O)N(C[C@@H]4CCCO4)C(=O)[C@@H]3CC[C@H]12`, the composite z-score was -0.549 in experiment [1]; 0.254 in experiment [2]; -0.116 in [3]; 0.421 in experiment [4]; 0.595 in [5]; -0.0414 in [6]. The composite z-score is 0.59 in experiment [7], -0.179 in experiment [9] and -0.406 in [10]. Also, the z-score in [8] was -0.267 (inactive).
With `O=C1O[C@@H](c2ccccc2)[C@@H](c2ccccc2)N2[C@@H](c3ccc(OCCO)cc3)[C@]3(C(=O)Nc4ccc(C#CCCO)cc43)[C@@H](C(=O)N3CCCCCCC3)[C@H]12`, the composite z-score in experiment [1] worked out at 3.26; in [2], 2.28; in experiment [3], 0.702; in [4], 1.12; in experiment [5] it was 1.36; in [6], 2.02. The composite z-score in [7] came out at 1.18; in experiment [9] it was 3.04; in experiment [10] it was 2.53. In addition, in experiment [8], the z-score is -1.99 (inactive).
In the case of `Cn1cccc1C(O)C1C=CC2C(=O)NC(=O)C2N1Nc1ccccn1` (stereo not given), the composite z-score was -0.177 in [1]; 0.124 in experiment [2]; -0.179 in [3]; -0.0312 in experiment [4]; 0.359 in [5]; 0.782 in experiment [6]. The composite z-score in [7] was found to be 0.371; in experiment [9], 0.339; in experiment [10] it was 0.0053. Also, the z-score in experiment [8] was 1.63 (inactive).
With `CC1CC/C=C\[C@H]2OC34C=CCN(C(C)C)C(=O)[C@H]3N(CCCO)C(=O)[C@@H]4C2C(=O)O1` (stereo not given in full), the composite z-score in [1] is 0.456; in [2], 1.1; in experiment [3], -0.175; in experiment [4], 0.245; in experiment [5] it was -0.673; in experiment [6], 1.19. The composite z-score in experiment [7] is 0.866; in experiment [9], -0.5; in [10], 0.214. Moreover, the z-score in [8] was -0.345 (inactive).
